{"source": "paper PMC4336329", "about": "(PLoS ONE, 2015)", "note": "Screen size: about 310,000 compounds; about 2,200 (0.71%) showed an effect of 50% or more. The effect is printed as a negative number. For the sample, strong results were picked, then their nearest neighbours and some compounds at random.", "data": [{"target": "human ether-à-go-go-related gene (hERG) potassium channel (human, UniProt Q12809)", "sequence (Q12809 whole entry, looked up)": "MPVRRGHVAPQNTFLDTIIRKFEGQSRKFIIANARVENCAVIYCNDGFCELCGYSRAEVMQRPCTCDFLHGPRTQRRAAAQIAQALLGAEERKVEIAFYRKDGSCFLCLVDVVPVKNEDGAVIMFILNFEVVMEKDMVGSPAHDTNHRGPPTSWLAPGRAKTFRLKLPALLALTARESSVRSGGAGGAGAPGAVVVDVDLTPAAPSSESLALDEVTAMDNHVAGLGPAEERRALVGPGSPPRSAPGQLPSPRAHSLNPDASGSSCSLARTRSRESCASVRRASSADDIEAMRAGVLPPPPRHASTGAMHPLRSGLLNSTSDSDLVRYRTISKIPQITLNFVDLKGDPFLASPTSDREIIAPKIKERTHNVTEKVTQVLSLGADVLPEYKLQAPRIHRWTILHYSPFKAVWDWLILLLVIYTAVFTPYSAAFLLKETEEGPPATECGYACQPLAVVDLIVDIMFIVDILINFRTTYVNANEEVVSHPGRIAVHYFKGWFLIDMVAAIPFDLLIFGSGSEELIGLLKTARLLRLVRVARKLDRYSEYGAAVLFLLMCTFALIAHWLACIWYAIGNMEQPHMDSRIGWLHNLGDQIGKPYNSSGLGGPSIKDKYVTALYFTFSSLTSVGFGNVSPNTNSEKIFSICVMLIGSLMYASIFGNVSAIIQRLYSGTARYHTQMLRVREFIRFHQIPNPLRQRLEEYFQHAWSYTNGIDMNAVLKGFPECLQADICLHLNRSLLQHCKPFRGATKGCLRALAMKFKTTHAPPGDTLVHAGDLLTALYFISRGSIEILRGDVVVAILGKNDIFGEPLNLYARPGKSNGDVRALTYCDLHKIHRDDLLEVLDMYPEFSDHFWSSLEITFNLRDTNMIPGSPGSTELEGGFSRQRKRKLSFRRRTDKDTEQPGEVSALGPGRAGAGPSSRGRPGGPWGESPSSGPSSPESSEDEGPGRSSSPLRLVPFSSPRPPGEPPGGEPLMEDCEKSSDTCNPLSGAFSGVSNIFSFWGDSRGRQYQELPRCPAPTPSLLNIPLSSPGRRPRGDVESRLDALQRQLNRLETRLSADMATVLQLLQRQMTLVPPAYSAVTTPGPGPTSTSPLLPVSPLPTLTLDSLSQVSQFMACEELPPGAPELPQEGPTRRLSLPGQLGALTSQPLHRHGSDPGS", "assay": "primary screen, population patch clamp on CHO cells stably expressing hERG; higher = less effect of the substance", "method": "Briefly, Chinese hamster ovary (CHO) cells stably expressing the hERG channel were dislodged from tissue culture flasks and dispensed into PPC plates. […] During the recording, background leak currents were estimated by a 100 ms step to -80 mV from an initial holding potential of -70 mV and subtracted from the subsequent current measurement. The campaign was conducted in two phases using slight differences in recording protocol. In the first phase, the initial voltage pulse used a 100 ms step to -30 mV from a holding potential of -70 mV, a 2 s conditioning step to +25 mV, and a 2 s test step to -30 mV. During the second phase of the screen, the potential during the conditioning step was raised to +45 mV. In both phases of the campaign, a secondary voltage pulse was applied using the same parameters as the second phase initial pulse. The initial and secondary pulses were applied in the absence of compound, and upon application of 1 μM and 10 μM test concentrations. Small molecule effects on hERG current density were quantified by […].", "units": {"hERG current change (%, negative = inhibition) at 1uM": "%"}, "values": [{"smiles": "Cc1ccc(-c2oc3ncnc(N)c3c2-c2ccc(C)cc2)cc1", "hERG current change (%, negative = inhibition) at 1uM": -3.25}, {"smiles": "O=C(COc1ccc(Cl)cc1)Nc1ccc(Cl)cn1", "hERG current change (%, negative = inhibition) at 1uM": -2}, {"smiles": "CN(CC(=O)Nc1ccc(Cl)c(Cl)c1)C(=O)C1CCCC1", "hERG current change (%, negative = inhibition) at 1uM": 5.9}, {"smiles": "O=C(c1nc2ccccn2c1CN1CCN(c2ccccc2O)CC1)N1CCCC1", "hERG current change (%, negative = inhibition) at 1uM": 26}, {"smiles": "O=C(Cn1c(C(=O)N2CCN(C3CCCC3)CC2)cc2sccc21)c1ccccc1", "hERG current change (%, negative = inhibition) at 1uM": -51}, {"smiles": "CC(C)OC(=O)CC(=O)CSc1nc2c(cc1C#N)CCC2", "hERG current change (%, negative = inhibition) at 1uM": 16.3}, {"smiles": "COc1ccc(NS(=O)(=O)NC(=O)c2c[nH]c3ccccc23)cc1", "hERG current change (%, negative = inhibition) at 1uM": 9.58}, {"smiles": "NC(=O)CSc1nnc(Cc2csc(Nc3ccc(F)cc3)n2)n1Cc1ccccc1", "hERG current change (%, negative = inhibition) at 1uM": 11.5}, {"smiles": "CC(C)CNS(=O)(=O)c1ccc(OCC(=O)Nc2ccc3c(c2)OCCO3)cc1", "hERG current change (%, negative = inhibition) at 1uM": 14.4}, {"smiles": "CN(Cc1ccc(-n2cccn2)cc1)Cc1cn(C)nc1-c1ccccc1F", "hERG current change (%, negative = inhibition) at 1uM": -63.5}, {"smiles": "O=C(OCC(=O)N1CCCC1)c1ccc(S(=O)(=O)Nc2ccccc2)cc1", "hERG current change (%, negative = inhibition) at 1uM": -0.807}, {"smiles": "CCOc1ccc(NC(=O)CN2CCN(CC(=O)c3ccc(OC)c(OC)c3)CC2)cc1", "hERG current change (%, negative = inhibition) at 1uM": -56.3}, {"smiles": "CCCCOc1c(Cl)cc(C(=O)N(C)CC(=O)Nc2ccc(N3CCOCC3)cc2)cc1OCC", "hERG current change (%, negative = inhibition) at 1uM": 9.76}, {"smiles": "Cc1cccn2c(=O)c3cc(C(N)=S)c(=N)n(CCCN4CCOCC4)c3nc12", "hERG current change (%, negative = inhibition) at 1uM": -90.5}, {"smiles": "COc1ccc(C(=O)CN2C3=NCCCN3c3ccccc32)cc1OC", "hERG current change (%, negative = inhibition) at 1uM": -6.85}, {"smiles": "Cn1cnnc1SCC(=O)Nc1sc2c(c1C(N)=O)CCC2", "hERG current change (%, negative = inhibition) at 1uM": 13.3}, {"smiles": "COc1ccc(-c2oc3ncn(CCN4CCOCC4)c(=N)c3c2-c2ccc(OC)cc2)cc1", "hERG current change (%, negative = inhibition) at 1uM": -7.75}, {"smiles": "Cc1ccc2nc(NC(=O)C3CCCN(S(=O)(=O)c4cccnc4)C3)sc2c1", "note": "(stereo not shown)", "hERG current change (%, negative = inhibition) at 1uM": 7.66}, {"smiles": "CCOC(=O)C1CCCN(CCC(=O)Nc2cc(C)ccc2C)C1.Cl", "note": "(stereo not shown)", "hERG current change (%, negative = inhibition) at 1uM": -8.02}, {"smiles": "F[B-](F)(F)F.OCCC[NH+]=c1cc(-c2ccccc2)oc2ccc(Cl)cc12", "hERG current change (%, negative = inhibition) at 1uM": -78}, {"smiles": "CCCCC(C(=O)O)C(C)CC(=O)Nc1cccc(C(=O)O)c1", "note": "(stereo not shown)", "hERG current change (%, negative = inhibition) at 1uM": 3.02}, {"smiles": "Oc1ccccc1-[n+]1c(-c2ccccc2)cc(-c2ccccc2)cc1-c1ccccc1.[O-][Cl+3]([O-])([O-])[O-]", "hERG current change (%, negative = inhibition) at 1uM": -40.5}, {"smiles": "O=c1cc(-c2ccccc2[N+](=O)[O-])oc2ccccc12", "hERG current change (%, negative = inhibition) at 1uM": 7.73}, {"smiles": "O=C(CSc1nc(-c2ccc(F)cc2)cs1)N1CCN(C(=O)c2ccco2)CC1", "hERG current change (%, negative = inhibition) at 1uM": -43.2}, {"smiles": "CCOc1ccc(CSC2=NCCN2)cc1Cl.Cl", "hERG current change (%, negative = inhibition) at 1uM": -4.54}, {"smiles": "Oc1ccc(C[C@H]2CNCCN2CCc2cccc(F)c2)cc1", "hERG current change (%, negative = inhibition) at 1uM": 7.34}, {"smiles": "Cc1ccc(C(=O)N/C(=C\\c2cccs2)C(=O)NCCCn2ccnc2)cc1C", "hERG current change (%, negative = inhibition) at 1uM": -32.3}, {"smiles": "Cc1cc2nc(-c3ccc(=O)[nH]c3)n(C)c2cc1C", "hERG current change (%, negative = inhibition) at 1uM": 11}, {"smiles": "COc1ccccc1-c1nc2n(n1)C(c1cccs1)C(C(=O)Nc1cccnc1)=C(C)N2", "note": "(stereo not shown)", "hERG current change (%, negative = inhibition) at 1uM": 0.0177}, {"smiles": "CC(=O)N1CCN(c2nc(-c3cccs3)nc3ccccc23)CC1", "hERG current change (%, negative = inhibition) at 1uM": -49.4}, {"smiles": "COc1ccccc1C1CCN(Cc2ccccc2)CC1", "hERG current change (%, negative = inhibition) at 1uM": 8.45}, {"smiles": "CC(C)CC(=O)Nc1cc2nn(-c3ccccc3)nc2cc1Cl", "hERG current change (%, negative = inhibition) at 1uM": -0.947}, {"smiles": "COc1ccc(Nc2c3c(nc4ccccc24)CCC3)cc1.Cl", "hERG current change (%, negative = inhibition) at 1uM": -14.5}, {"smiles": "O=C(OCc1cccc(Cl)c1)c1cc([N+](=O)[O-])ccc1N1CCOCC1", "hERG current change (%, negative = inhibition) at 1uM": -5.04}, {"smiles": "O=C1CC2(CCN(C(=O)C3CC(=O)N(c4ccc(F)cc4)C3)CC2)Oc2ccccc21", "note": "(stereo not shown)", "hERG current change (%, negative = inhibition) at 1uM": -73.6}, {"smiles": "COc1ccc(C[C@H]2CN3C(=NC[C@@H]3Cc3ccccc3)N2CCNC(=O)c2ccc(C)c(Br)c2)cc1", "hERG current change (%, negative = inhibition) at 1uM": -16.7}, {"smiles": "Cc1nonc1NC(=O)CSc1nnc(-c2ccoc2C)n1-c1cccc(Cl)c1", "hERG current change (%, negative = inhibition) at 1uM": -58.8}, {"smiles": "Cc1ccccc1-c1nc(CN2CCC(C(=O)NCCC3=CCCCC3)CC2)c(C)o1", "hERG current change (%, negative = inhibition) at 1uM": -32}, {"smiles": "COc1nc(-c2ccccc2)ccc1-c1noc(-c2cccs2)n1", "hERG current change (%, negative = inhibition) at 1uM": 0.091}, {"smiles": "Cc1cc(C)c[n+](CC(=O)c2ccc(C)c([N+](=O)[O-])c2)c1.[Br-]", "hERG current change (%, negative = inhibition) at 1uM": 4.61}, {"smiles": "CCOC(=O)N1CCC(NCCNC(=O)c2cccs2)CC1", "hERG current change (%, negative = inhibition) at 1uM": 5.13}, {"smiles": "COc1ccc(CNC(=O)C2(CC3CC(c4ccccc4)=NO3)CCN(C(=O)C3CCCC3)CC2)cc1", "note": "(stereo not shown)", "hERG current change (%, negative = inhibition) at 1uM": -67.1}, {"smiles": "Cc1cccc(NC(=S)N/N=C/c2ccc([N+](=O)[O-])s2)c1", "hERG current change (%, negative = inhibition) at 1uM": 11.2}]}]}
